# Results published in PubChem BioAssay.
# Target: Fibroblast growth factor 10 (Homo sapiens) (UniProt O15520)
# Assay: compounds binding fibroblast growth factor 10 – biochemical, small-molecule microarray, 635 nm fluorescence, primary screen (AID 1102)
# Conditions: FGF10 binding, fluorescence 635 nm, higher = more signal
# Fibroblast growth factor 10 (Homo sapiens), sequence (O15520 whole entry, looked up): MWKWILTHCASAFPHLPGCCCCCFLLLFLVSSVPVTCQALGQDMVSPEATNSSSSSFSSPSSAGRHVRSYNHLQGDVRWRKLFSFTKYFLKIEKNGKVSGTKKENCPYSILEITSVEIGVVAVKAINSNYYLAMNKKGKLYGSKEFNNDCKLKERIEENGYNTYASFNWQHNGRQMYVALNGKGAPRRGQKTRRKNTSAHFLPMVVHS
row,Compound,composite z-score
1,[N-]=[N+]=Nc1ccccc1C[C@]1(C(=O)NCC(O)CO)N=C(c2ccc(OCCCO)cc2)O[C@H]1c1ccccc1 (stereo not given in full),0.786
2,CC(C)(C)OC(=O)CC[C@]1(C(=O)NCCN2CCOCC2)COC(c2ccc(OCCCO)cc2)=N1,1.42
3,[N-]=[N+]=NCc1ccccc1C[C@@]1(C(=O)NCC(O)CO)N=C(c2ccc(OCCCO)cc2)O[C@@H]1c1ccccc1 (stereo not given in full),-0.181
4,CC(C)[Si](C#CCCCC#N)(Oc1ccccc1Br)C(C)C,0.361
5,C=CCN1Cc2ccccc2[C@@H]2OC(c3ccc(OCCCO)cc3)=N[C@]2(CCS(=O)(=O)c2ccccc2)C1=O,1.4
6,CCOC(=O)C1=C[C@@H](C(C)C)N(S(=O)(=O)c2ccc(C)cc2)[C@H]1c1ccccc1F,0.668
7,[N-]=[N+]=NCc1ccccc1[C@@H]1OC(c2ccc(OCCCO)cc2)=N[C@]1(CCS(=O)(=O)c1ccccc1)C(N)=O,1.6
8,OCCCC1=CC(C2CC2)N(Cc2cccc(OC(F)(F)F)c2)CC1 (stereo not given),-0.963
9,Cc1ccc([C@H]2C(C(=O)O)=CCN2S(=O)(=O)c2ccc(C)cc2)cc1,0.214
10,COc1ccc([Si](C)(C)[C@H]2[C@H](CCO)O[C@@]3(C(=O)N(Cc4ccccc4)c4ccc(N5CCCCC5=O)cc43)[C@@H]2C)cc1,0.884
11,CC#CC(=O)Oc1ccc(Br)cc1C=CC(=O)OCC,-0.0853
12,COc1cc(OC)c(C(O)C2C=CC3C(=O)NC(=O)C3N2Nc2ccccn2)cc1Br (stereo not given),0.689
13,O=C1[C@H]2C=C(I)[C@H](C[C@@H]2OCCCCO)[C@@]12CO2,-0.0509
14,C=C(CCCC)/C(=C/C[C@H](OC(C)=O)c1ccc(OCCO)cc1)c1cnc2ccccc2c1,0.672
15,COc1ccc(CCNC(=O)[C@@]2(C)c3ccccc3C(=O)N(c3ccc(C)cn3)[C@H]2c2ccc(CO)cc2)cc1,-1.2
16,C=CCC(OC(C)=O)[C@@H]1[C@@H](N(Cc2ccc(-c3cccc(C(F)(F)F)c3)o2)C(=O)Cc2ccc(OC)cc2)c2cc(OCCCO)ccc2N1C(=O)c1ccc2ccccc2c1 (stereo not given in full),-0.344
17,CN(C)CCCC[C@@H]1NC(=O)[C@H]2C[C@@H](C(=O)NCCCCCN)[C@@H](c3cccc(OCCO)c3)N2C1=O,1.2
18,CC(=CC1CCCCC1)[C@@H](NC(=O)c1cccnc1)c1ccc(-c2ccccc2)cc1,-0.599
19,C=C(CCCC)/C(=C/C[C@H](OC(C)=O)c1ccccc1OCCO)c1cnc2ccccc2c1,0.931
20,O=C1OCCC=C[C@H]2OC34C=CCN(CCN5CCOCC5)C(=O)[C@H]3N(CCCCCO)C(=O)[C@@H]4C12 (stereo not given in full),-0.35
21,COC(=O)[C@@]1(Cc2ccc(F)cc2)[C@H]2c3cc(C(=O)N(C)C)n(Cc4cc(C)n(C)n4)c3C[C@H]2CN1C(=O)c1ccccc1,1.17
22,CCOc1ccc(N2C(=O)CSC2c2cccc([N+](=O)[O-])c2)cc1 (stereo not given),0.344
23,COc1cc(CO)cc(I)c1O[C@H]1C=C(C(=O)NCCO)C[C@@H](NC[C@@H]2CCCO2)[C@@H]1O,0.671
24,CCCNC(=O)[C@@H]1c2ccccc2C(=O)N(Cc2ccccc2OC)[C@H]1c1ccc(CO)cc1,0.714
25,COCCOC(=O)N1C(=O)[C@@]2(c3cc(C#CCCO)ccc31)[C@H](c1ccc(O)cc1)N1[C@H](c3ccccc3)[C@H](c3ccccc3)OC(=O)[C@H]1[C@@H]2C(=O)N1CCN(c2ncccn2)CC1,1.11
